FAS-TE inh = FAS thioesterase (human) inhibition. P49327. recombinant FAS-TE, OMFH fluorogenic substrate, fluorescence endpoint. inhibition, % at 15 µM. 0.67% of 360,000 active;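 active = compounds whose normalised, plate-corrected inhibition of enzyme fluorescence in the single-dose primary screen is 50% or more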;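 also: 0% = DMSO with enzyme and 100% = substrate without enzyme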
NR3A LBD binder = NR3A (human) ligand-binding domain modulation; NR3A LBD differential scanning fluorimetry, Tm shift; 0% = protein alone, 100% = glycine-bound protein; Tm shift relative to glycine control, % at 25 µM; 2.5% of 340,000 active;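 active = melting temperature shift of at least 10% of the positive control shift, at one fixed dose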
beta cell repl = MIN6 beta-cell proliferation induction. MIN6 cells proliferation, ATPlite luminescence, 48 h; cells starved in 0.2% serum; 100% = growth in 10% serum. proliferation, % at 10 µM. 0.29% of 330,000 active;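 active = compounds whose signal lies at least 3.5 SD above the mean of all wells on their plate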;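 also: 0% = DMSO-treated cells in low-serum medium and 100% = 10% serum control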
p-CIP stab down = compounds decreasing mouse p/CIP protein stability | decrease of EGFP signal, % at 10 µM | Q05BA5 | 0.01% of 290,000 active | F442A p/CIP-EGFP cells, EGFP fluorescence, 16 h;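 active = EGFP signal decrease of at least 30% at 10 µM or well 3 SD below plate mean, unless failing retest; inactive = the rest, including hits failing retest or dose response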
Target sequence (Q05BA5 1-1403): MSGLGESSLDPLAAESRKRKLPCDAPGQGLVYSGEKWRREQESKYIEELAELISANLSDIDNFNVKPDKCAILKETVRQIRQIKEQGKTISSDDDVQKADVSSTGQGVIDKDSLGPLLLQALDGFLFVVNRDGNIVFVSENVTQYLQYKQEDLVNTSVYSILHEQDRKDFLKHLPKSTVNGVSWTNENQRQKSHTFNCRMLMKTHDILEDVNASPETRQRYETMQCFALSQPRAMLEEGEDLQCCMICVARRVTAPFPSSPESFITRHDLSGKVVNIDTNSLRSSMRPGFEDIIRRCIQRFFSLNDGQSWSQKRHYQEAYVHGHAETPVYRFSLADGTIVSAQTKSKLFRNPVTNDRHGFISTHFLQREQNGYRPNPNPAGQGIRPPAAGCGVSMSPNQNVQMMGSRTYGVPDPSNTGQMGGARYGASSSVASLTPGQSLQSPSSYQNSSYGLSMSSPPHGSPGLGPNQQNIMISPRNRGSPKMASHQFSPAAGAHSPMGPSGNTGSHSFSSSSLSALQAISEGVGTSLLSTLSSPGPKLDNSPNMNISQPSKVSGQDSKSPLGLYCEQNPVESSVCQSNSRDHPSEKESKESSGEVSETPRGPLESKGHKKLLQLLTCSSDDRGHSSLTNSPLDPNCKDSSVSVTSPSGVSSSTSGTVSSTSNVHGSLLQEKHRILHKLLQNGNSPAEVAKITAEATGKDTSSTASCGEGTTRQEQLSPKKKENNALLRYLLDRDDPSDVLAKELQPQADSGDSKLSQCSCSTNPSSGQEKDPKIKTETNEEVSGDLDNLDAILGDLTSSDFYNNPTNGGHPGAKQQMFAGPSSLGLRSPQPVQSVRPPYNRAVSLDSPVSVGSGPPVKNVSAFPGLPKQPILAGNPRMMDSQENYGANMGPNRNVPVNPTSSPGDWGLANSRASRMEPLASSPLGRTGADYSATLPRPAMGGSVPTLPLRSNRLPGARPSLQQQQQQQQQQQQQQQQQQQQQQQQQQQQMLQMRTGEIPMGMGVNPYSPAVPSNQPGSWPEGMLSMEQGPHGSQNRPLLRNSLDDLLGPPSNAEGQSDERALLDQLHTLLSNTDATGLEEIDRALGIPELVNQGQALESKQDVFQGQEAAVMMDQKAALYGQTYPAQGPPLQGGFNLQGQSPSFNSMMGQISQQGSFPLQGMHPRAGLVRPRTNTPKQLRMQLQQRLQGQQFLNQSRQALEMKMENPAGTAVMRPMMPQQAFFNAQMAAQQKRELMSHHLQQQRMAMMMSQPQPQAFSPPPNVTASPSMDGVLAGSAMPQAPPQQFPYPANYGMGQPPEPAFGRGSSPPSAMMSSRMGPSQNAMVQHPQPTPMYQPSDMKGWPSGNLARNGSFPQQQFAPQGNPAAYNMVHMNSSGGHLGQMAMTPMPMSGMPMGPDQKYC
MPTP inh = permeability transition pore inhibition; isolated mouse mitochondria, Ca2+ swelling absorbance, 30 min; 1.4% of 360,000 active; inhibition, % at 10 µM;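 active = inhibition of 50% or more, scaled per plate between neutral and stimulator controls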;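 also: 0% = DMSO wells given calcium and 100% = 1 mM EGTA wells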
An asterisk follows results filed as active; . = no result shown. Sampled rows, rich in hits. Any-hit rate of the full collection: about 4.1%.

SMILES	FAS-TE inh	NR3A LBD binder	beta cell repl	p-CIP stab down	MPTP inh
O=C(O)c1ccccc1NC(=S)NC(=O)c1sc2ccccc2c1Cl	1	-1	-4	10	-6
Cc1ccc(S(=O)(=O)Oc2ccc(/C=C(/NC(=O)c3ccccc3)C(=O)O)cc2)cc1	0	11*	-2	-1	3
Cc1nn(CC(=O)NC2CCCCC2)c(C)c1[N+](=O)[O-]	-6	.	.	.	1
O=C(CSc1ncn[nH]1)NCc1ccccc1Cl	-7	-1	1	-4	-2
CCOc1ccccc1C(=O)Nc1ccc(C(=O)c2ccccc2)cc1	33	1	-4	-8	1
O=C(O)CC(CC(=O)Nc1ccc(-n2ccc(C(F)(F)F)n2)cc1)c1ccccc1 (stereo not given)	-4	-1	2	2	4
CNc1ccc(-c2cc(OC)ccc2OC)cn1	-6	.	.	.	-2
O=C(COc1coc(CN2CCN(c3ccccc3)CC2)cc1=O)Nc1ccc(F)cc1	-6	0	-1	.	0
COc1ccc(NC(=O)COC(=O)C2CCC2)cc1Cl	-2	18*	1	2	-1
COc1cccc(NC(=O)N2CCN(S(C)(=O)=O)CC2)c1	-4	-3	1	-4	0
CCOCCCNCc1cc(Br)ccc1OCc1ccccc1	-14	0	-6	-14	5
CCc1ccc2c(c1)/C(=N/N(C)C(=S)NC)C(=O)N2	1	13*	-3	1	2
CC(=O)NC(c1ccc(F)c(F)c1)c1nc(-c2cnc3ccccc3c2)cs1 (stereo not given)	2	.	.	.	-2
COCCCNC(=O)C[C@@H]1C[C@@]2(C(=O)OC)CCCCC=C2N(CCc2ccc(OC)c(OC)c2)C1=O	.	.	.	.	0
O=C(NC1CCCC1)C(C1CC1)n1c(-c2ccncc2)nc2ccccc21 (stereo not given)	.	.	.	.	1
OCc1cc(-c2ccccn2)no1	-7	0	-4	.	0
NC(=O)c1ncn([C@@H]2O[C@H](CNCc3ccccc3C#Cc3ccccc3)[C@@H](O)[C@H]2O)n1	-12	11*	.	.	1
CC1=NN(c2nc(-c3ccc(C)cc3)cs2)C(=O)C1N=Nc1ccc(C(N)=O)cc1 (stereo not given)	4	27*	.	-9	4
O=C(Nc1ccc(Cl)cc1)c1ccc(-c2ccccn2)s1	-4	31*	-1	-13	4
O=S(=O)([O-])C(c1ccccc1)[n+]1ccccc1 (stereo not given)	-9	21*	-4	.	0
COc1ccc(OC)c(S(=O)(=O)N/N=C(/C)c2ccc3c(c2)OCO3)c1	1	2	0	-13	-2
CCCCCOC(=O)C1C(c2ccccc2)C(C(=O)O)C1c1ccccc1 (stereo not given)	0	10*	0	-4	2
Cc1ccc(N2C(=O)C(Cl)=C(N3CCCCCC3)C2=O)c(C)c1	19	1	-2	-5	-1
Cc1ccc(/C=C2\SC(=S)N(CCCC(=O)Nc3nccs3)C2=O)cc1	-4	10*	0	3	2
Cc1ccc(NC(=O)CCS(=O)(=O)c2cc3[nH]c(=O)c(=O)[nH]c3cc2C)cc1	0	15*	-4	-6	2
SMILES	FAS-TE inh	NR3A LBD binder	beta cell repl	p-CIP stab down	MPTP inh
COc1ccc(NC(=O)c2cccc(OS(=O)(=O)N(C)C)c2)cc1	4	12*	0	-4	2
CCN1C(=O)[C@H]2[C@@H](c3ccc(C)cc3)N3C(=O)N(c4ccc(C)cc4)C(=O)[C@@]3(CC)[C@H]2C1=O	-6	-1	-1	.	0
C/C(=N/NS(=O)(=O)c1ccc(Cl)cc1)c1cccc(NC(=O)c2ccncc2)c1	0	-2	-4	-31	-1
COc1ccc(NCC(=O)N/N=C/C2CCCCC2)cc1	-6	4	4	-11	0
CC[C@@]12C(=O)N(c3ccccc3)C(=O)N1[C@H](c1cccc(C)c1)[C@@H]1C(=O)N(Cc3ccccc3)C(=O)[C@@H]12	3	-2	3	2	-1
O=C(Nc1ccncc1)c1cncc(Br)c1	-8	11*	-3	-4	-2
